Data: PubChem BioAssay AID720504 (National Center for Advancing Translational Sciences (NCATS), 2013)
Hit rate of the full screen: of about 360,000 compounds, about 10,000 (2.8%) were called active. Inconclusive results (about 4%) are left out. The sample holds actives, similar compounds and a random draw of the others, so the mix is not that of the screen. Values without a mark were called inactive. Calls follow the shape of the dose curve; as a rule, active = well fitted inhibition curve with a large enough effect; inconclusive = small, poorly fitted or top-dose-only effect; inactive = flat fitted curve, though single readings scatter.
% is scaled to controls: 0 for no effect and ±100 for the full control effect; potency is read from the fitted curve at half-maximal effect.
Also: nearly all actives have a fitted effect of over 65% in size.
For max response, negative = inhibition in this document: series mostly up to about 57 µM.

Each compound was assayed against Serine/threonine-protein kinase PLK1 (Homo sapiens) (UniProt P53350) (assay: qHTS for Inhibitors of PLK1-PDB (polo-like kinase 1 - polo-box domain): Primary Screen). Details: Plk1 PBD binding of FITC phosphopeptide, fluorescence polarization.
Chain of Serine/threonine-protein kinase PLK1 (Homo sapiens) (P53350 whole entry, looked up, the tested form may be a part): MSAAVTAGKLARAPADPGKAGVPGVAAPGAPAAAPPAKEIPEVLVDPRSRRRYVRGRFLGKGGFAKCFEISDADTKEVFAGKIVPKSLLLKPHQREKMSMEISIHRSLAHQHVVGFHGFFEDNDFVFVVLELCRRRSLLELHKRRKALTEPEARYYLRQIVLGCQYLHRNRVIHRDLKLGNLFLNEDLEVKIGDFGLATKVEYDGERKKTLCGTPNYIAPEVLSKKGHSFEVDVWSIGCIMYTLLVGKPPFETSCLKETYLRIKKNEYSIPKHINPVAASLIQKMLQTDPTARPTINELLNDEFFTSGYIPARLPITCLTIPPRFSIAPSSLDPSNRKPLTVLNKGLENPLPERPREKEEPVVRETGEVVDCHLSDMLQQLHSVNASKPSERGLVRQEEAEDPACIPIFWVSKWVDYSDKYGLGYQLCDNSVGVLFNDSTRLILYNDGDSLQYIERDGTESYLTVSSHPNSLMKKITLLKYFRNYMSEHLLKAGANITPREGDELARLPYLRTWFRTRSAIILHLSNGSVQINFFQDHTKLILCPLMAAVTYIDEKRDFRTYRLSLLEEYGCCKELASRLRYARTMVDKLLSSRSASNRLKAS
Description: The polo-like kinase 1 (Plk1) is a member of a conserved subfamily of serine / threonine protein kinases that plays a pivotal roles in cell proliferation. It has a C-terminal non-catalytic region called the polo-box domain (PBD) that plays a crucial role in the subcellular localization of the Plk1. […] Furthermore, depletion of the overexpressed Plk1 by RNAi efficiently induces apoptotic cell death in cancer and reduces tumor growth in mouse xenograft models. Thus, targeting Plk1 is an appealing strategy for anti-cancer therapy. Therefore, this project aimed to screen the Molecular Libraries Small Molecule Repository (MLSMR) using a novel approach to find inhibitors that target the Plk1 PBD instead of the conventional N-terminal catalytic domain. This project employed a fluorescence polarization (FP) assay using a FITC-conjugated phospho-9-mer (p-9-mer) peptide and purified human Plk1 PBD protein. The identified small molecule inhibitors of Plk1 PBD can then further be developed into useful tools for biomedical and clinical research that complements or replaces current relevant disease therapy. NIH Chemical Genomics Center [NCGC] NIH Molecular Libraries Probe Centers Network [MLPCN] MLPCN Grant: MH100728 Assay Submitter (PI): Kyung Lee, NCI
Four microliter of 25 nM FITC-p-9-mer + 60 nM Plk1 PBD in buffer solution (final concentrations 25 nM and 60 nM respectively) or 4 uL of 25 nM FITC-p-9-mer (final concentration 25 nM) in buffer will be dispensed into a 1,536 Greiner medium-binding black solid plate. Small molecules at final concentrations of 18 nM to 57 uM and positive control phospho-9-mer (sequence: Ac-PPLHSpTAI-NH2) at final concentrations 26 nM to 57 uM and phospho-13-mer (sequence: Ac-[…]pTAI-NH2) at final concentrations of 1 nM to 2.3 uM will be pin-transferred (23 nL) to the plate via a Kalypsys pin-tool robotics equipped with a 1,536-pin array. The reaction plate will be centrifuged for 1 min at 1000 rpm and incubated at room temperature for 10 min. The FITC fluorescence signals will be read using the PerkinElmer ViewLux plate reader at 480 / 20 nm excitation and 540 / 20 nm S and P polarization emission wavelengths. Reagent bottles will be kept submerged into 4 °C recirculating chiller bath and all liquid lines will be covered with aluminum foil to minimize degradation. Library plates will be screened starting from the lowest to the highest concentrations to minimize compound carryover. Vehicle only plates, with DMSO being pin-transferred instead of compound solutions, will be included regularly throughout the screen to record any systematic shifts in assay signal.
For `CCCCCCCCN1C(=O)[C@H](CC(=O)NCC23CC4CC(CC(C4)C2)C3)C[C@@]2(C(=O)OC)CCCCC=C12`, the max response, negative = inhibition was -9.18%. With `OCC[C@H]1C[C@@H](O)[C@H](O)[C@]2(OCCCc3ccccc32)O1` the max response, negative = inhibition was -6.7%. For `CCn1c(Cc2cccs2)nnc1SCC(=O)c1ccc(C)cc1`, the Potency was 16.8 µM (active). `Cc1cc(C)n(-c2nc(O)cc(=O)[nH]2)n1` showed a max response, negative = inhibition of -2.57%. With `COC(=O)C1=C(C)N(C)C(=S)NC1c1ccccc1` (stereo not given) the max response, negative = inhibition was -7.92%. `COC(=O)C1=C(N)Oc2cc(C)oc(=O)c2C1c1cccnc1` (stereo not given) gave a max response, negative = inhibition of -10.6%. For `CN(C)c1ccnc(Nc2ccc(F)cc2)c1C#N`, the max response, negative = inhibition was -0.535%. With `Cc1csc(NC(=O)C2=COCCO2)n1` the max response, negative = inhibition was -3.95%. For `O=C(Nc1ccc(S(=O)(=O)Nc2ccccn2)cc1)c1ccccc1`, the max response, negative = inhibition was -2.45%. Compound `COCCNC(=O)C1C(=O)Nc2ccccc2C(=O)N1c1ccc2c(c1)OCCO2` (stereo not given) has a max response, negative = inhibition of -3.12%. `CC(C)(O)C1=C[N+](=O)CC=C1` showed a max response, negative = inhibition of -9.3%. For `COc1ccc(C2CC(c3ccccc3)=NN2C(=O)COC(=O)COc2ccccc2)cc1` (stereo not given), the max response, negative = inhibition was -2.07%. In the case of `Cc1ccc(Cc2c(-c3ccco3)nc3ccc(Cl)cn23)cc1`, the Potency is reported as 21.2 µM (active). `Nc1nc(SCC(=O)Nc2ccc(Cl)cc2C(F)(F)F)n[nH]1` was tested, and the max response, negative = inhibition was -8.67%. With `O=C(CSc1ncn[nH]1)Nc1ccc(Br)cc1Br` the max response, negative = inhibition was -1.62%. For `Cn1c(SCC(=O)Nc2nccs2)nnc1-c1cccnc1`, the max response, negative = inhibition was -6.93%. `C[C@H]1CN([C@@H](C)CO)C(=O)CCCn2cc(nn2)CO[C@@H]1CN(C)S(=O)(=O)c1ccc(-c2ccccc2)cc1` showed a max response, negative = inhibition of -23.9%. Compound `Nc1nc(Sc2ncccc2[N+](=O)[O-])n[nH]1` has a max response, negative = inhibition of 4.21%. `COCOCCn1cc(CN2CCS(=O)(=O)N(Cc3ccc(-c4ccc(OC)cc4)cc3)C(CC(C)C)C2=O)nn1` (stereo not given) was tested, and the max response, negative = inhibition was -17%. In the case of `O=C(CCc1ccccc1)NNc1ccc(F)cc1`, the max response, negative = inhibition is reported as -17.7%. With `CCc1nc2ccc(C(=O)NCc3ccc(OC)cc3)cn2c1N(CC)Cc1cccc(Br)c1` the max response, negative = inhibition was -13.2%. `Cc1ccc(S(=O)(=O)N2[C@@H](Cc3ccccc3)CO[C@H]2CC(=O)OCc2ccccc2)cc1` gave a max response, negative = inhibition of 0.144%. For `CSc1nc(C)cc(SC(C(C)=O)C(=O)Nc2ccccc2)n1` (stereo not given), the Potency was 26.7 µM (active). `COc1ccc(C(C)(O)c2nc(-c3cc(F)cc(F)c3)cs2)cc1` (stereo not given) gave a max response, negative = inhibition of 4.82%. `O=C(Cn1cnc2c(OCc3ccccc3)ncnc21)NCc1nc2ccccc2[nH]1` was tested, and the Potency was 21.2 µM (active).
